# Reference: PubChem BioAssay AID493025 (Johns Hopkins Ion Channel Center, 2011)
# The whole screen tested about 1,000 compounds, of which about 570 (57%) were called active. No rule for the calls is given here. The set was probably picked from earlier hits. The sample as a whole holds a higher share of actives than the screen did.
# Biological target: Potassium voltage-gated channel subfamily KQT member 2 (Rattus norvegicus) (UniProt O88943)
# Experiment: blockers of KCNQ2 thallium flux – cell-based, confirmation (AID 493025);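 also: 0% = vehicle wells and values are ratio percent relative to vehicle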
# Settings: KCNQ2-expressing cells, at 10 µM, stronger effect = lower value
# Sequence of Potassium voltage-gated channel subfamily KQT member 2 (Rattus norvegicus) (O88943 whole entry, looked up): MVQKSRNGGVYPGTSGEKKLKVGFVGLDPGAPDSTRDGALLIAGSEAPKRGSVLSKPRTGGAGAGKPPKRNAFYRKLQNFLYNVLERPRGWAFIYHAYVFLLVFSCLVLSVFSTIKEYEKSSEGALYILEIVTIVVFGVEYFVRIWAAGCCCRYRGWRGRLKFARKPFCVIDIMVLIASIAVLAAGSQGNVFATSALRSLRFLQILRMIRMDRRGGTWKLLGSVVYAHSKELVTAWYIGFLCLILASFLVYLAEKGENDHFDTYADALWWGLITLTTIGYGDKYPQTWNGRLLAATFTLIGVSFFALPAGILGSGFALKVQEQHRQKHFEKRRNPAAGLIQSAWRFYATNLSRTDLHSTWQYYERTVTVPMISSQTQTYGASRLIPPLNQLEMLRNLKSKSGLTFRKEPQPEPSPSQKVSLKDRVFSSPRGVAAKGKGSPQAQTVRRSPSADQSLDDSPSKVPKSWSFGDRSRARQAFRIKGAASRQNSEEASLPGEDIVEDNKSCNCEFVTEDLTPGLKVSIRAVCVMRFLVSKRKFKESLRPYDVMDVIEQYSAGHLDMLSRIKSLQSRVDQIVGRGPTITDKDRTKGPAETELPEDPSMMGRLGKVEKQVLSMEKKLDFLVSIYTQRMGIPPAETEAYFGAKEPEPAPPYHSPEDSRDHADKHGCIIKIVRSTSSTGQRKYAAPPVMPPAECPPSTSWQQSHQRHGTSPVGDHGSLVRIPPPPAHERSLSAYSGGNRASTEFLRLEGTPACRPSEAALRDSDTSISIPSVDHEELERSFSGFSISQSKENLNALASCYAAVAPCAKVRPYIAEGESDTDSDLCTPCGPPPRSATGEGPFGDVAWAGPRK
row,Structure (SMILES),"activity change, negative = inhibition"
1,CN(C)CC1Oc2ccccc2OC1(O)c1ccccc1 (configuration not stated),-32% (active)
2,O=C(NC(c1ccc(Cl)cc1)P(=O)(Oc1ccccc1)Oc1ccccc1)OCc1ccccc1 (configuration not stated),-23% (active)
